About 83,000 compounds went through this panel and 20% of them were active in at least one assay; those are over-represented in the sample as a whole.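 Activity criterion: percent growth below 10, measured after cells in 96-well plates were exposed to a single compound concentration for 48 hours.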 A number with no mark means an inactive call. Calls of active or inactive are those of the source.
Columns and labels:
Assay in all cases: NCI-60 one-dose screen, 48 h (100 = growth as untreated, 0 = no growth, -100 = all killed)
Conditions in all cases: 10 µM
SR leukemia = tested on: SR leukemia
RPMI-8226 leukemia = tested on: RPMI-8226 leukemia
OVCAR-8 ovarian = tested on: OVCAR-8 ovarian
OVCAR-5 ovarian = tested on: OVCAR-5 ovarian
OVCAR-4 ovarian = tested on: OVCAR-4 ovarian
SK-OV-3 ovarian = tested on: SK-OV-3 ovarian
IGROV1 ovarian = tested on: IGROV1 ovarian
OVCAR-3 ovarian = tested on: OVCAR-3 ovarian
NCI/ADR-RES ovarian = tested on: NCI/ADR-RES ovarian
T-47D breast = tested on: T-47D breast
BT-549 breast = tested on: BT-549 breast
MDA-MB-435 melanoma = tested on: MDA-MB-435 melanoma
SW-620 colon = tested on: SW-620 colon
MCF7 breast = tested on: MCF7 breast
HCT-116 colon = tested on: HCT-116 colon
KM12 colon = tested on: KM12 colon
HCC-2998 colon = tested on: HCC-2998 colon
HS 578T breast = tested on: HS 578T breast

SMILES	growth (SR leukemia)	growth (RPMI-8226 leukemia)	growth (OVCAR-8 ovarian)	growth (OVCAR-5 ovarian)	growth (OVCAR-4 ovarian)	growth (SK-OV-3 ovarian)	growth (IGROV1 ovarian)	growth (OVCAR-3 ovarian)	growth (NCI/ADR-RES ovarian)	growth (T-47D breast)	growth (BT-549 breast)	growth (MDA-MB-435 melanoma)	growth (SW-620 colon)	growth (MCF7 breast)	growth (HCT-116 colon)	growth (KM12 colon)	growth (HCC-2998 colon)	growth (HS 578T breast)
CCOc1nc(-c2ccccc2)cc2c(O)c(C(=O)N/N=C/c3ccc(OC)cc3)[nH]c(=O)c12	112%	82.2%	109%	125%	98.3%	95.5%	82.3%	106%	105%	80.9%	123%	113%	110%	101%	109%	107%	–	–
Nc1nc2c(nnn2C2CC(O)C(CO)O2)c(=O)[nH]1 (configuration not stated)	32%	36.2%	38.4%	87.8%	51.4%	20.2%	67.6%	40.8%	30.2%	49.8%	61.5%	41.1%	33.1%	37.4%	49.5%	44.7%	51.3%	–
Cc1nc(Nc2nc3ccccc3o2)nc(-c2cccc([N+](=O)[O-])c2)c1C(=O)Nc1ccc(F)c(Cl)c1	-8.33% (active)	-41.4% (active)	6.5% (active)	33%	16%	10%	40.3%	6.94% (active)	3.88% (active)	5.31% (active)	19.4%	8.91% (active)	9.75% (active)	3.7% (active)	6.76% (active)	-14.6% (active)	-25.6% (active)	–
CCCCC(CC#N)(CCC)CCC	93.6%	100%	104%	104%	93.2%	94.8%	102%	106%	97.7%	100%	98.5%	99.4%	108%	98.4%	106%	107%	96.3%	–
O=c1oc2cc(OS(=O)(=O)C3CC3)ccc2c2c1CCCCCC2	52.7%	49.3%	82.6%	100%	65.3%	89.1%	103%	68.7%	68.4%	57.6%	80.1%	94.8%	96.5%	81.6%	82.5%	77.8%	90.8%	–
COc1ccc(/C=C(\c2cc(OC)c(OC)c(OC)c2)c2nnc(-c3cccs3)o2)cc1	78.3%	83.9%	47.6%	99.4%	26.6%	62.7%	71.7%	82.6%	66.4%	78.7%	84.4%	65.9%	89.1%	72.4%	66.4%	90%	89.2%	–
Cc1ccc(C)c(S(=O)(=O)NC2c3ccccc3Oc3ccccc32)c1	63%	98.2%	90.6%	103%	92.6%	102%	96%	95.9%	88.5%	72.1%	102%	107%	88.8%	90.8%	91.8%	102%	104%	–
CCOC(=O)c1ccc(NC(=O)Nc2nncs2)cc1	9.88% (active)	6.49% (active)	10.8%	42.4%	49.9%	3.12% (active)	16.5%	-32.7% (active)	–	49.3%	13.7%	-41.3% (active)	18%	21.7%	12.6%	12.4%	18.8%	25.3%
Cc1cc(C)c(/C=C2\C(=O)Nc3ccc(NC(=O)CCCCCCC(=O)NO)cc32)[nH]1	22.1%	40.6%	17.7%	15.9%	50.5%	31.3%	37.9%	19.4%	92.1%	15.3%	47.5%	2.24% (active)	5.42% (active)	12.2%	–	60.2%	40.2%	–
CCCCc1ccc(NC(=O)N(CCCl)N=O)cc1	30.9%	98.6%	96.7%	104%	108%	95.3%	97.2%	105%	115%	112%	85.4%	92%	93%	92.7%	97.1%	94.3%	117%	–
O=[N+]([O-])C1CC2C=CC1C2 (configuration not stated)	92.4%	111%	102%	104%	99.7%	102%	103%	91.6%	95.6%	93%	97.3%	92.7%	103%	92.1%	107%	104%	102%	–
COc1cc(CSc2nc3ccc(Cl)cc3c(=O)n2-c2ccccc2)cc(OC)c1OC	45.6%	105%	84.3%	84.7%	81.7%	94.4%	72.5%	77.8%	75.5%	71%	92.8%	24.4%	79.7%	76.9%	61.8%	–	80%	–
C=CCn1c(C)nc2cc(Nc3nc(Nc4ccc5nc(C)n(CC=C)c5c4)c4ccccc4n3)ccc21	-44.2% (active)	-24% (active)	-40.9% (active)	-92.5% (active)	-100% (active)	-95.7% (active)	-93.8% (active)	-99.8% (active)	-23.7% (active)	-60.3% (active)	-84% (active)	-76% (active)	-76.2% (active)	-89.3% (active)	-96.5% (active)	-93.2% (active)	-96.1% (active)	–
C=CCOc1ccc2c(c1)CC=C1[C@@H]2CC[C@]2(C)C(=O)/C(=N/O)C[C@@H]12	23.9%	40.6%	91.2%	50.6%	73.3%	121%	97.1%	108%	83.1%	87.8%	89.1%	72.6%	79.6%	–	66.8%	57.9%	74.8%	–
COc1c(-c2c3sc(=O)[nH]c3nc3c2c(=O)[nH]n3C(C)C)cc2c(c1OC)OCO2	84.9%	93.2%	98.8%	96.7%	107%	99.5%	102%	113%	99.8%	98.6%	84.6%	90.9%	108%	106%	101%	101%	107%	–
Nc1ccc(Sc2ccc3c4c2cccc4c(=O)n2c4ccccc4nc32)cc1	16.1%	50.2%	50.7%	85.8%	74%	53.9%	34.5%	77.8%	56.6%	39.6%	59.1%	80.2%	46.3%	23.6%	46.8%	73.6%	80.7%	–
Cn1c([N+](=O)[O-])cnc1/C=C1\Oc2ccc(Br)cc2C1=O	6.49% (active)	6.2% (active)	-11.3% (active)	-19.1% (active)	3.03% (active)	-7.97% (active)	-21.6% (active)	-37.3% (active)	6.72% (active)	65.9%	-41% (active)	-65.8% (active)	-65.3% (active)	3.52% (active)	-27.1% (active)	-45.8% (active)	-51.7% (active)	–
COC(=O)C1(C(=O)OC)C2C(=O)C3C(C21)C3(C(=O)OC(C)(C)C)C(=O)OC(C)(C)C (configuration not stated)	113%	93.8%	104%	102%	101%	121%	109%	114%	104%	102%	101%	99.9%	106%	103%	101%	112%	112%	–

Reference: PubChem BioAssay (NCI)
